This is an account of results in PubChem BioAssay (Tox21).

Molecules are shown by their SMILES. “And” between values parts separate entries of the source, which are not always exact repeats. Equal values may be shown once. Records with an inconclusive call do not appear. A call without a number means that no potency is given here. More than one record can exist for a structure, and the calls need not agree. The source made the active and inactive calls. Calls come from the whole dose curve; as a rule, active = well fitted cell-killing curve with a large enough effect in the repeat runs; inconclusive = weak or mixed curves, or effect the other way; inactive = flat fitted curve, though single readings scatter.
Potency is the fitted concentration of half-maximal effect.

A short description of the assay: qHTS RealTime-Glo MT Cell Viability Assay in HEK293 cells - 24 hour (AID 1224886). For activity change, negative = cytotoxicity: top concentration of the series differs between compounds. Note: nearly all actives have a fitted effect of over 50% in size. The conditions noted are these: RealTime-Glo luminescence; series mostly up to 76.8 µM; activity change, negative = cytotoxicity: at the top concentration. From the text:
National Center for Advancing Translational Sciences [NCATS]
NIH Chemical Genomics Center [NCGC]
U.S. Environmental Protection Agency [EPA]
National Institutes of Environmental Health Sciences [NIEHS]
National Toxicology Program [NTP]
U.S. Food and Drug Administration [FDA]
Measure of cell viability is critical in the cell-base assay. Analysis of cell viability is necessary for the characterization of cell responses to cytotoxic drugs and environmental stress. A RealTime-Glo MT Cell Viability Assay to monitor cell viability in real time of continues cell culture during 40 hours of compound treatment was used to screen Tox21 10K library compounds in Hek293 cells. The RealTime-Glo MT Cell Viability Assay is a nonlytic, homogeneous, bioluminescent method to measure cell viability in real time using a simple, plate-based method. The assay involves adding NanoLuc luciferase and a cell-permeant prosubstrate to cells in culture. Viable cells reduce the proprietary prosubstrate to generate a substrate for NanoLuc luciferase. This substrate diffuses from cells into the surrounding culture medium, where it is rapidly used by the NanoLuc Enzyme to produce a luminescent signal. The signal correlates with the number of viable cells, making the assay well suited for cytotoxicity studies.
Tox21 Assay Protocol Summary:
The mixture of Hek293 cell suspension and reagents were dispensed at 600cells/6 ul/well in 1536-well tissue culture treated black solid bottom plates using a Multidrop dispenser. After the assay plates were incubated at a 37 C/5% CO2 incubator for 5 hours, 23 nL of compounds dissolved in DMSO, positive and negative controls was transferred to the assay plate by a pintool work station. The plates were incubated at 37 C for 40 hours. The luminescence intensity were measured at 0h, 8h, 16h, 24h, 32h and 40h time points using ViewLux plate reader during compound treatment.
For orientation: Quantitative high-throughput screening tests each substance at several concentrations.
For `CC(=O)/C=C/C1=C(C)CCCC1(C)C`, the Potency result is “inactive”.
As to `Cc1cccc(Nc2cc(Cl)nc(SCC(=O)O)n2)c1C`, the Potency result is “inactive”.
Take `C=C(C)OC(C)=O`: the Potency entry was “inactive”.
On the same count and under the same terms, next, `COc1ccc(C(=O)c2ccccc2)c(O)c1`: “inactive and 12.3 µM (active)”.
On to `Cc1c(N(C)CS(=O)(=O)O)c(=O)n(-c2ccccc2)n1C`, for which the Potency entry is “inactive”.
In the case of `Cc1c(N(C)C)c(=O)n(-c2ccccc2)n1C`, the Potency result is “inactive”.
As for `COC1=CC(=O)C[C@@H](C)[C@]12Oc1c(Cl)c(OC)cc(OC)c1C2=O`, the “activity change, negative = cytotoxicity” value is -19% [at 35.3 µM] (inactive).
`COc1ccc(O)cc1`: the Potency entry was “inactive”.
Consider `c1ccc2[nH]c(-c3cscn3)nc2c1`, for which the “activity change, negative = cytotoxicity” value is -21.7% [at 35.3 µM] (inactive).
With `CC(C)Cc1ccc(C(C)C(=O)O)cc1` (stereo not given), the Potency entry was “inactive”.
On the same count and under the same terms, as for `CC(=O)OC/C=C(C)/C=C/C=C(C)/C=C/C1=C(C)CCCC1(C)C`, the entry is “inactive”; as for `CCc1cc(C(N)=S)ccn1`, “inactive”.
`CCOCCO`: the Potency result is “inactive”.
The same measure, in the same setting: as for `C=C(C)C(N)=O`, the entry is “inactive”; as for `O=c1c(-c2ccc(O)cc2)coc2cc(O)cc(O)c12`, 24.5 µM (active); as for `CCOC(=O)C(C)(C)Oc1ccc(Cl)cc1`, “inactive”.
In the case of `CC(C)CC(C)CC(O)CC(C)C` (stereo not given), the Potency result is “inactive”.
On the same count and under the same terms, next, `NC(=O)c1ccc([N+](=O)[O-])cc1Cl`: “inactive”; `CC(=O)CCC(C)C`: “inactive”; `CC(O)COc1ccccc1` (stereo not given): “inactive”.
With `NC(=O)NO`, the Potency entry is “inactive”.
Still for that read-out and setting: as for `CCCCOCCOCCOC(C)=O`, the entry is “inactive”.
The same measure, in the same setting: next, `CCN(CC)CCOC(=O)c1ccc(N)cc1`: “inactive”; `CC1(C)O[C@@H]2[C@@H](CO[C@@]3(COS(N)(=O)=O)OC(C)(C)O[C@@H]23)O1`: “inactive”.
For `CN(C)C=O`, the Potency entry is “inactive”.
In the case of `O=c1cc[nH]c(=O)[nH]1`, the Potency entry is “inactive”.
Take `Nc1cccc(N)c1`: the Potency result is “inactive”.
As for `C#C[C@]1(O)CC[C@H]2[C@@H]3CCc4cc(O)ccc4[C@H]3CC[C@@]21C`, the Potency was 19.5 µM (active).
Same read-out and setting: as for `CN(C)Cc1cc(CN(C)C)c(O)c(CN(C)C)c1`, the entry is “inactive”; as for `C=CC(=O)NC(C)(C)CS(=O)(=O)O`, “inactive”; as for `Nc1ccc(N=Nc2ccccc2)c(N)n1`, 39.1 µM (active) and 24.5 µM (active).
Turning to `CCCCCCCC(=O)OCC(O)CO` (stereo not given), the Potency entry is “inactive”.
For `CCCCOC(=O)CCCCCCCCC(=O)OCCCC`, the Potency entry was “inactive”.
Still for that read-out and setting: next, `C1CNCCN1`: “inactive”; `COC(=O)c1ccc(C=O)cc1`: “inactive”.
Same read-out and setting: next, `COC(=O)C1CCC(C(=O)OC)CC1` (stereo not given): “inactive”; `COCCOCCOC`: “inactive”; `CC1=NN(c2ccccc2)C(=O)C1`: “inactive”.
Consider `O=C1OC(c2ccc(O)cc2)(c2ccc(O)cc2)c2ccccc21`, for which the “activity change, negative = cytotoxicity” value is 0.889% [at 35.3 µM] (inactive).
Turning to `O=[N+]([O-])c1ccc(O)cc1`, the Potency result was “inactive”.
